Source: PubChem
DT40 TDP1 CPT: DT40-hTDP1 cell growth loss with CPT; hit rate 12% among 420,000; AID 686979; chicken DT40 Tdp1-/-;hTDP1 cells + 20 nM CPT, ATP luminescence, 48 h; Potency, µM (series often up to 46.2 µM), hits mostly inhibitors; further: nearly all actives have a fitted effect of over 55% in size
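Cell growth measured by CellTiter-Glo luminescence after a minimum 48 h, 37 C compound exposure with 20 nM CPT in Tdp1-knockout DT40 cells stably expressing hTDP1, seeded 400/well; qHTS titration format.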
HT1080 IDH1KD tx: kills HT-1080 cells with IDH1 knockdown; HT-1080 IDH1 knockdown viability, ATP luminescence, 48 h; Potency, µM (titrated, usually from 46.1 µM), most hits filed as cytotoxic; hit rate 2% among 360,000; AID 686971
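After a 2 h attachment period, IDH1KD HT-1080 cells took pin-transferred compound for 48 h at 37 °C; ATP-based luminescence after 10 min room-temperature reagent incubation reported viability.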
HT1080-NT tox: kills 2HG-producing HT-1080-NT fibrosarcoma cells; HT-1080-NT fibrosarcoma viability, CellTiter-Glo ATP luminescence, 48 h; Potency, µM (highest dose often 46.1 µM), actives largely listed as cytotoxic; hit rate 1.6% among 360,000;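 further: NT is the 2HG producing partner of a matched IDH1 knockdown line; nearly all actives have a fitted effect of over 55% in size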
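A 48-hour cytotoxicity screen used HT-1080-NT cells plated 2 hours before compound delivery. ATP-based CellTiter-Glo luminescence measured viability, normalized to DMSO and no-cell controls.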
TDP1 cell noCPT: qHTS for Inhibitors of human tyrosyl-DNA phosphodiesterase 1 (TDP1): qHTS in cells in absence of CPT | DT40 Tdp1-/- hTDP1 cells, no CPT, ATP luminescence, 48 h | Potency, µM (top dose mostly 46.2 µM), actives largely listed as inhibitors | hit rate 15% among 420,000; further: nearly all actives have a fitted effect of over 55% in size
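DT40 Tdp1-/-;hTDP1 cells, no CPT (DMSO vehicle only), 400 cells/well; compounds pin-transferred; ≥48 hr, 37 °C; CellTiter-Glo 30 min RT dark, luminescence read.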
ELG1 repair inh: inhibitors of ELG1-dependent DNA repair in HEK293T cells. HEK293T ELG1-luciferase reporter, luminescence, 16 h; DNA damage induced by 5-fluorouridine. Potency, µM (titrated, usually from 46.1 µM), actives largely listed as inhibitors. hit rate 2.3% among 330,000; further: nearly all actives have a fitted effect of over 55% in size
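Overnight (16 hr) co-exposure of 2,000 cells/well to 5-fluorouridine and compound at 37 °C preceded detection. Luciferase was quantified via ONE-Glo luminescence; loss of signal denotes inhibition.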
IL1B secr inh: inflammasome signaling inhibition, IL-1 beta readout; THP-1 LPS/ATP IL-1B secretion, AlphaLISA, 16 h; stronger effect = lower value; activity change, % at 57.5 µM; hit rate 4.7% among 360,000; in the data active means activity change below about -50%; inconclusive means mostly about -30% to -49%
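THP-1 cells pretreated 1 hr with compounds (up to 57.5 uM final), then stimulated with LPS (250 ng/mL final) plus ATP (1.25 mM final); secreted IL-1B measured by AlphaLISA after 16 hr, decreased signal indicating inhibition.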
Numbers stand for hits; - = inactive; ? = inconclusive; . = not tested or not shown; [ ] = another dose, or the depositor's remark. Sampled rows, rich in hits. Any-hit rate of the full collection: about 19%. Unless noted, the call rests on the fitted dose curve; in most records, active means well fitted curve in the direction sought with a large enough effect; inconclusive means small, poorly fitted or top-dose-only effect, or another doubt; inactive means no such curve, though single readings can be large; an effect the other way counts as inactive or inconclusive.

SMILES	DT40 TDP1 CPT	HT1080 IDH1KD tx	HT1080-NT tox	TDP1 cell noCPT	ELG1 repair inh	IL1B secr inh
COc1ccc(/C=C/c2ccnc3ccccc23)c(OC)c1	22.4µM	.	.	17.8µM	.	.
CCc1nn2c(=O)cc(COC(=O)CNC(=O)COc3ccc(C)cc3)nc2s1	-	.	.	-	.	.
COc1cccc(-c2cc(C(=O)N/N=C/c3ccco3)c3ccccc3n2)c1	?	-	-	0.92µM	-	-
Cc1nc(Cl)c(C(=O)NCc2ccccc2)c(C)c1[N+](=O)[O-]	-	-	-	-	-	-
CCCCC/C=C\C\C=C/C=C/C=C/[C@@H](SC[C@H](N)C(=O)O)[C@@H](O)CCCC(=O)O	-[0.628 µM]	.	.	-[0.628 µM]	.	.
Cn1cnc([N+](=O)[O-])c1S(=O)(=O)Oc1cccc2ccccc12	1.3µM	2.6µM	1.2µM	1µM	.	-102
CC(=O)N1c2ccccc2N(Cc2ccc(C)cc2C)C(=O)C1(C)C	6.51µM	16.4µM	?	5.8µM	-	-
CC1Cc2ccccc2N1C(=O)CSc1nnc(-c2ccc(S(=O)(=O)N3CCOCC3)cc2)n1C (stereo not drawn)	16µM	-	-	?	?	-
Cc1cc(C)nc(Nc2n[nH]c(COc3ccccc3)n2)n1	?	-	-	18µM	?	-
CCCCCOc1c(Cl)cc(C(=O)N(Cc2ccc(C)o2)C2CCS(=O)(=O)C2)cc1Cl (stereo not drawn)	18µM	.	.	16µM	.	.
Cc1ccc(-c2nc3ccccc3s2)cc1S(=O)(=O)N1CCOCC1	?	18µM	-	?	?	-
COc1ccc(C2c3ccc4ccccc4c3Oc3ncn(CCO)c(=N)c32)cc1OC (stereo not drawn)	23µM	-	-	21µM	-	?
CC(=O)Nc1ccccc1NC(=O)C/C(C)=N/NC(=O)c1ccccn1	-	-	-	-	?	-
CC(C)CC(NC(=O)CC12CC3CC(CC(C3)C1)C2)C(=O)NC1=NCCS1 (stereo not drawn)	?	-	-	25.9µM	-	-
NC(=O)C(NN=C(c1ccccc1)c1ccccc1)c1ccccc1 (stereo not drawn)	-	-	-	?	.	-
COc1ccc(N2CC(NC(=O)Cc3cccs3)CC2=O)cc1 (stereo not drawn)	-	.	.	-	.	.
CC1=C2C3OC(=O)C(C)C3CCC2(C)C=CC1=NO (stereo not drawn)	-	-	-	-	.	-
COc1ccccc1-c1cc2nc(-c3ccccc3)cc(N3CCN(C(=O)c4ccco4)CC3)n2n1	12µM	-	-	6.5µM	.	-
O=C(O)c1cccc(-n2sc3ccccc3c2=O)c1	?	-	-	?	-	-107
COc1ccc(N2CCN(C(=O)c3ccc(NS(=O)(=O)c4cccc(F)c4)cc3)CC2)cc1	?	-	-	?	-	-
CCOC(=O)c1c(S(=O)(=O)NCC(=O)Nc2cccc(C)c2C)c(C)n(C)c1C	-	-	-	-	-	-
COc1cc2ccccc2cc1C(=O)N1CCN(c2nc3c(F)cc(F)cc3s2)CC1	21µM	.	.	8.2µM	.	.
CN(C)c1ccc(/C=C/c2ccnc3ccc([N+](=O)[O-])cc23)cc1	11µM	.	.	?	.	.
CCn1c(=O)cc(OCC(=O)N2CCN(c3cccc(C(F)(F)F)c3)CC2)c2ccccc21	16µM	-	-	23µM	?	-
COCC1CCCCN1C(=O)c1cc(COc2ccc3ncccc3c2)on1 (stereo not drawn)	1.2µM	-	-	0.92µM	?	-
SMILES	DT40 TDP1 CPT	HT1080 IDH1KD tx	HT1080-NT tox	TDP1 cell noCPT	ELG1 repair inh	IL1B secr inh
CCN(CC)S(=O)(=O)c1ccc(OC)c(NC(=S)Nc2cc(C)ccc2C)c1	.	.	.	.	-	.
COc1ccc(CCNC(=O)C(=O)NCC(c2ccco2)S(=O)(=O)c2cccs2)cc1 (stereo not drawn)	13µM	.	.	13µM	.	.
C/C=C/c1ccc2c(c1)O[C@H](CN(C)C(=O)NC1CCCC1)[C@H](C)CN([C@H](C)CO)S2(=O)=O	18.4µM	-	-	20.6µM	.	-
CCn1c(SCc2ccccc2Cl)nc(=O)c2c(C(=O)OC)cc(C3CC3)nc21	11.6µM	.	.	16.4µM	.	.
COCCNC(=O)/C(C#N)=C/c1c(N2CCN(C)CC2)nc2ccccn2c1=O	-	-	-	-	-	-
O=S(=O)(N[C@H](CO)c1ccccc1)c1ccc(Br)cc1F	-	-	-	-	-	-
COCCNc1nc(-c2ccccc2)nc2ccccc12	-	-	-	?	-	-
CCOc1ccccc1N1CCN(CC(=O)Nc2nccs2)CC1	-	-	-	-	.	-
CC1(C)CC(=O)c2sc(NC(=O)CCS(=O)(=O)c3ccccc3)nc2C1	3.26µM	-	-	5.8µM	?	-82.1
CCc1cc(=O)oc2cc(C)c3c(-c4ccc(F)cc4)coc3c12	-	.	.	-	.	.
CCOC(=O)Cc1csc(NC(=O)CSc2ncnc3c2cnn3-c2ccc(OC)cc2)n1	?	-	-	14.6µM	?	-
COc1ccc(Nc2nnc(SCC(=O)NC(=O)Nc3ccc4c(c3)OCCO4)s2)cc1	?	-	-	16.4µM	-	-
CC(O)(c1cccnc1)c1nc(-c2ccc3ccccc3c2)cs1 (stereo not drawn)	21µM	?	?	23µM	.	-
CC(NC(C(=O)c1ccccc1)c1ccccc1)c1ccccc1 (stereo not drawn)	-	-	-	-	.	-
COc1ccc(S(=O)(=O)N2CCN(C(=O)c3ccccc3Cc3ccccc3)CC2)cc1OC	?	-	-	23µM	.	-
CCOC(=O)Cn1c(=O)oc2cc(S(=O)(=O)Nc3ccccc3F)ccc21	-	.	.	-	.	.
CC1=C(C)/C(=N\OS(=O)(=O)c2ccc(C)cc2)C=CC1=O	0.58µM	6.5µM	13µM	0.65µM	?	-103
Cc1ccc(-c2cc(-c3ccc(C)cc3O)[nH]n2)cc1	-	-	-	?	?	-
CC12CCC(C(=O)N(CSC(=S)N/N=C\c3ccccc3)C1=O)C2(C)C (stereo not drawn)	5.8µM	-	-	4.6µM	-	-
CN(C)CCNC(=O)c1c(CSc2ccc(Cl)cc2)noc1C(=O)NCc1ccccc1	18µM	-	-	16µM	.	-
CCOC(=O)[C@]12CCCC=C1N(Cc1cccc3ccccc13)C(=O)[C@H](CC(=O)N1CCC(c3ccccc3)CC1)C2	?	-	-	?	.	-
CCCn1c2ccc(F)cc2c2nnc(NN)nc21	?	-	-	?	?	-
COc1cc(Cl)ccc1OC1(C)CCN(Cc2ccc3ccccc3c2)C1 (stereo not drawn)	?	?	?	23µM	.	-
CCCN(CCC)c1nc(N)c(C#N)c(CC#N)c1C#N	14.6µM	-	-	23.1µM	-	-
Cn1c(=O)oc2cc(S(=O)(=O)N3CCC(C(=O)N4CCN(c5ccccc5F)CC4)CC3)ccc21	?	.	.	18µM	.	.
